In PubChem BioAssay (NCATS):
Results filed as inconclusive are left out. Calls of active or inactive are those of the source. Calls come from the whole dose curve; as a rule, active = well fitted inhibition curve with a large enough effect; inconclusive = small, poorly fitted or top-dose-only effect; inactive = flat fitted curve, though single readings scatter.

How the values were obtained:
Assay in all cases: qHTS profiling for inhibitors of Plasmodium falciparum proliferation (AID 504749); note: nearly all actives have a fitted effect of over 60% in size
Settings in all cases: P. falciparum in erythrocytes, SYBR Green DNA, 72 h; series mostly up to 28.7 µM
CP260 = tested on: CP260
Method in brief: (§1)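 Fluorescence of SYBR Green-bound parasite DNA, read at 485/535 nm, served as the growth measure. Infected erythrocytes were cultured with compound 72 h; artemisinin (0.29 uM) and DMSO wells defined the normalization range.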

CP262 = tested on: CP262
Method in brief: as §1

CP265 = tested on: CP265
Method in brief: as §1

CP266 = tested on: CP266
Method in brief: as §1

CP268 = tested on: CP268
Method in brief: as §1

CP269 = tested on: CP269
Method in brief: as §1

CP286 = tested on: CP286
Method in brief: as §1

CP291 = tested on: CP291
Method in brief: as §1

CP297 = tested on: CP297
Method in brief: as §1

CP305 = tested on: CP305
Method in brief: as §1

CP315 = tested on: CP315
Method in brief: as §1

CP325 = tested on: CP325
Method in brief: as §1

CP329 = tested on: CP329
Method in brief: as §1

CP335 = tested on: CP335
Method in brief: as §1

DFO2036 = tested on: DFO2036
Method in brief: as §1

DIV14 = tested on: DIV14
Method in brief: as §1

DIV17 = tested on: DIV17
Method in brief: as §1

DIV30 = tested on: DIV30
Method in brief: as §1

Dd2 = tested on: Dd2
Method in brief: as §1

ECU = tested on: ECU
Method in brief: as §1

Measured: Potency

ClC(Cl)(Cl)Cl
inactive: all assays above

CCCCNCC(O)c1ccc(O)cc1 (stereo not given)
inactive: all assays above

Clc1ccccc1Cl
inactive: all assays above

FC(F)OC(F)(F)C(F)Cl (stereo not given)
inactive: all assays above

CCC(N)Cc1c[nH]c2ccccc12 (stereo not given)
inactive: all assays above

ClC=C(Cl)Cl
inactive: all assays above

CCOC(=O)c1ccccc1C(=O)OCC
inactive: all assays above

O=C(O)C(Cl)(Cl)Cl
inactive: all assays above

[O]=[Cd]
inactive: all assays above

COC1=CC=C2[C@H]3Cc4ccc(OC)c5c4[C@@]2(CCN3C)[C@H]1O5
inactive: all assays above

O=[N+]([O-])C(Br)(CO)CO
inactive: all assays above

CC(C)CCON=O
inactive: all assays above

c1ccc2sc(SNC3CCCCC3)nc2c1
inactive: all assays above

CC(=O)O[C@H]1CC[C@H]2[C@@H]3CCC4=CC(=O)CCC4=C3C=C[C@]12C
inactive: all assays above

O=[N+]([O-])c1ccc(F)c([N+](=O)[O-])c1
inactive: all assays above

O=C1C2CC=CCC2C(=O)N1SC(Cl)(Cl)Cl (stereo not given)
inactive: all assays above

O=C1CN(O)C(c2ccccc2)=c2cc(Cl)ccc2=N1
inactive: all assays above

C=CCN1CCC23c4c5ccc(O)c4O[C@H]2C(=O)CC[C@@]3(O)C1C5 (stereo not given in full)
inactive: all assays above

S=C=S
inactive: all assays above

CC[N+](C)(CC)CCOC(=O)C(O)(c1ccccc1)c1ccccc1
inactive: all assays above

CC(Cc1ccccc1)NC=O (stereo not given)
inactive: all assays above

O=C1CCO1
inactive: all assays above

ClCC1CO1 (stereo not given)
inactive: all assays above

O=C(OCCN1CCCCC1)C(O)(c1ccccc1)c1ccccc1
inactive: all assays above

Clc1ccc(Cl)cc1
inactive: all assays above

Clc1ccc(C2(Cn3cncn3)OCCO2)c(Cl)c1
inactive: all assays above

CCON=O
inactive: all assays above

C[N+]1(C)C2CCC1CC(OC(=O)c1c[nH]c3ccccc13)C2 (stereo not given)
inactive: all assays above

CN1c2ccccc2C(NCCCCCCC(=O)O)c2ccc(Cl)cc2S1(=O)=O (stereo not given)
inactive: all assays above
